Assay results as given in PubChem BioAssay AID626 (Vanderbilt High Throughput Screening Facility, 2007).
Among all 64,000 compounds or so, about 1,900 (3%) were called active. This is one part of a sample in which actives are shown more often than they occur. A number with no mark means an inactive call.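 Rule for the calls: active = fluorescence rise, raw or as B-score row- and column-corrected plate score, outside the 99.7% band of its plate's samples, either direction; inactive = the rest.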

test system: Muscarinic acetylcholine receptor M1; test: direct activation of M1 receptor calcium signal – CHO-M1 cells, Fluo-4 calcium, agonist mode, primary screen (AID 626); details: Fluo-4 calcium fluorescence, at 10 µM, stronger effect = higher value

SMILES | B-score
CCC(Oc1ccccc1)C(=O)NCc1cccnc1 (stereo unspecified) | -0.899
O=S(=O)(Nc1ccccn1)c1ccc(Oc2ccccc2)cc1 | -0.897
COc1ccc(C(c2nnnn2C2CCCCC2)N2CCN(c3ccccc3F)CC2)cc1 (stereo unspecified) | -0.721
N#CC1=C(N)C(C#N)(C#N)[C@H](c2ccsc2)[C@H]2COCC=C12 | 3.35 (active)
Cc1ccc(-c2noc(CN3CCN(Cc4ccccc4)CC3)n2)cc1 | -0.531
O=C(Nc1ccccc1N1CCCCC1)c1cccc(F)c1 | 0.341
O=S(=O)(N1CCOCC1)N1CCN(c2ccccc2F)CC1 | 0.0546
N#C/C=C\Oc1ccc(Cl)cc1N | 0.000464
COc1ccc2oc(=O)c(C(=O)O)cc2c1 | -0.167
c1ccc2c(c1)OCC(CNc1ncnc3nc[nH]c13)O2 (stereo unspecified) | 104 (active)
COc1ccc2[nH]c(=O)c(CN(CC3CCCO3)C(=O)Nc3ccccc3)cc2c1 (stereo unspecified) | 2.9 (active)
CCCCn1c(SCC(=O)NCCc2ccc(OC)c(OC)c2)nc2c1c(=O)n(C)c(=O)n2C | 0.299
Cc1ccc(C(=O)COc2cccc(NC(=O)c3ccco3)c2)cc1 | 1.03 (active)
CCc1nc(N2CCN(c3nc(C)cc(C)n3)CC2)c2oc3ccccc3c2n1 | 0.00663
COc1ccccc1NC1=NC2(CCCC2)N=C(N)N1 | 0.458
CCOC(=O)c1c(N)c(C#N)nn1-c1ccccc1C(=O)OC | -0.00838
CCc1nc(Nc2ccc3nccnc3c2)c2oc3ccccc3c2n1 | 3.77 (active)
COc1cc(NS(=O)(=O)c2ccccc2)ccc1-n1nc(C)cc1C | -0.04
O=C(Nc1ccccc1-c1nnn(CC(=O)N2CCN(c3ccccc3)CC2)n1)c1cccs1 | -0.15
Cc1ccccc1Nc1nnc(C)c(=O)[nH]1 | -0.209
CCN(CC)CCN1C(=O)C(=O)/C(=C(/O)c2ccc(OC)c(OC)c2)C1c1ccccn1 (stereo unspecified) | -0.817
COc1ccccc1OCCOc1ccc(/C=N/n2cnnc2)cc1 | -1.48
COCCNC(=O)C(c1ccc(C)o1)N(Cc1cccs1)C(=O)c1snc(C(N)=O)c1N (stereo unspecified) | 2.74 (active)
COc1ccc2c(c1)C=CC1(O2)N(CCO)c2ccccc2C1(C)C (stereo unspecified) | 0.737

SMILES | B-score
COc1ccccc1Cc1nc(-c2ccc(C)cc2)no1 | 3.86 (active)
COc1ccc(C(=O)CSc2nccc(=O)[nH]2)cc1 | 1.27
CCOC(=O)c1sc(NC(=O)CSc2nnc(-c3ccco3)o2)c(C(=O)OCC)c1C | -0.0997
O=S(=O)(NCC1CCCO1)c1ccc2ccccc2c1 (stereo unspecified) | 0.554
CC1CCN(Cc2nc3c(c(=O)n(C)c(=O)n3C)n2CCc2ccccc2)CC1 | 0.945
C/C(=C(\C#N)C(=O)NCCCN1CCOCC1)N(C)C | 0.122
Cc1cc(Nc2cccc(F)c2)n2ncnc2n1 | 1.22
CCCC(=O)NC(C)C(c1cccs1)N1CCN(c2ccccc2)CC1 (stereo unspecified) | -0.223
O=C(Nc1ccc2c(c1)OCCO2)c1ccncc1 | -0.637
FC(F)(F)COc1nc(N2CCCCC2)nc(N2CCNCC2)n1 | 6.73 (active)
CC1CCCCN1CC(=O)NCc1ccc2c(c1)OCO2 (stereo unspecified) | -0.147
CCOC(=O)C1=C(C)NC(=O)N(C(C)=O)C1c1ccc(Cl)cc1 (stereo unspecified) | -0.0464
COc1ccc(CCNC(=O)C2CCN(c3nn4c(=O)cc(C)nc4s3)CC2)cc1OC | 4.73 (active)
COC(=O)c1ccc(NC(=O)c2ccco2)cc1 | -0.218
Cc1ccc(Cc2nc(-c3cccc(C)c3)no2)cc1 | -0.177
CCCc1cc(=O)[nH]c(SCC(=O)OCc2ccccc2)n1 | -0.24
O/N=C1\CC2(Cc3nonc31)OCCO2 | -0.542
Cc1ccc(-n2ncc3c(N4CCN(c5ccc(F)cc5)CC4)ncnc32)c(C)c1 | -0.824
Cn1c(C(=O)NCCCN2CCN(c3cccc(Cl)c3)CC2)cc2c(=O)n(C)c3ccccc3c21 | -1.68
Cc1nnc(SCCCn2c(N3CCCCC3)nc3c2c(=O)[nH]c(=O)n3C)s1 | -0.0644
CCCCn1c(SCC(=O)NCC2CCCO2)nc2ccc(N3CCOCC3)cc2c1=O (stereo unspecified) | 0.658
CCOC(=O)N1CC=C2C(C#N)=C(N)C(C#N)(C#N)[C@H](c3cccs3)[C@H]2C1 | 3.8
CC(=O)Nc1ccc(S(=O)(=O)N2CCN(CCCOc3cc(C)ccc3C)CC2)cc1 | -0.692
CSc1ccc(Cl)c(C(=O)OCC(=O)N2CC(C)OC(C)C2)c1 (stereo unspecified) | -0.691

SMILES | B-score
O=C1c2ccccc2-c2ncnc3c(N4CCOCC4)cc(N4CCOCC4)c1c23 | 2.4 (active)
N#CCCN1CCN(S(=O)(=O)c2ccc(S(=O)(=O)NC3CC3)cc2)CC1 | 0.386
c1ccc(-c2oc3ncnc(N4CCOCC4)c3c2-c2ccccc2)cc1 | -0.65
Cn1c(SCC(=O)c2cccs2)nnc1-c1ccco1 | -0.304
Cc1ccc(S(=O)(=O)Nc2ccc3ncccc3c2)cc1 | 3.16 (active)
CN1C(C)(C)CC(NC(=O)CCC(=O)NC2CC(C)(C)N(C)C(C)(C)C2)CC1(C)C | -0.271
O=C(CC(Cc1ccccc1)C(=O)O)NCCc1ccc2c(c1)OCO2 (stereo unspecified) | -0.0151
COc1ccc(N2CCN(CCNC(=O)CCN3C(=O)COc4ccccc43)CC2)cc1 | 0.72
COc1ccc2[nH]c(=O)c(CN(Cc3nnnn3CCc3ccccc3)CC3CCCO3)cc2c1 (stereo unspecified) | 0.197
Cc1ccc(C)n1C(Cc1ccccc1)C(=O)O (stereo unspecified) | -0.967
c1ccc(Cc2nn3c(Cn4cnc5ccccc54)nnc3s2)cc1 | 0.391
COc1ccc(S(=O)(=O)N2CCCCC2)cc1Br | -0.037
CCOC(=O)C1CCCN(C(=O)c2ccc(CS(=O)(=O)c3ccc(Br)cc3)o2)C1 (stereo unspecified) | -2.11 (active)
O=C(COc1ccc(Cl)cc1)Nc1ccccc1CO | 1.32
CCOc1ccc2nc(NCCNS(=O)(=O)c3ccccc3)c(C#N)cc2c1 | -0.354
O=C(Nc1ccccc1N1CCN(C(=O)c2ccccc2)CC1)c1ccc2c(c1)OCO2 | 2.96 (active)
COc1ccc(NC(=O)C2CCCN(S(=O)(=O)c3cccc4cccnc34)C2)cc1OC (stereo unspecified) | 4.34 (active)
CC(C[N+](C)(C)C)OC(N)=O (stereo unspecified) | 67.7 (active)
CCOC(=O)Nc1ccc2c(c1)N(C(=O)CN1CCN3CCCC3C1)c1ccccc1CC2 (stereo unspecified) | 0.0902
COc1ccc(-c2csc(N3CCN(Cc4ccc5c(c4)OCO5)CC3)n2)cc1 | -0.173
O=C(c1ccccc1)c1cccn1CC(=O)N1CCN(c2ccc(F)cc2)CC1 | -0.56
CC(C)C1Cc2c(sc3c2c(=O)n(-c2ccccc2)c2nncn32)CO1 (stereo unspecified) | -0.132
O=C(CSc1nnc(-c2ccco2)n1Cc1ccccc1)NC(=O)NCc1ccco1 | 2.23 (active)
CC(C)(C)NC(=O)c1cc(NC(=O)c2ccco2)cc(NC(=O)c2ccco2)c1 | 4.57

SMILES | B-score
O=C(NCCC1=CCCCC1)C1CCN(Cc2cnn(-c3ccccc3)c2-n2cccc2)CC1 | 3.61 (active)
COc1ccc(CCNC(=O)c2ccco2)cc1 | 78.9 (active)
CCOc1ccc(NC(=O)N2CCN(CC)CC2)cc1 | -1.38
Cc1cc(NC(=O)CCC2COc3ccccc3O2)no1 (stereo unspecified) | -0.76
Cn1c(=O)c2c(ncn2CC(=O)N2CCN(c3ccccc3)CC2)n(C)c1=O | 0.437
O=C(CN1C(=O)COc2ccccc21)Nc1ccc(F)cc1 | 0.887
Cc1cccn2c(=O)c3cc(C#N)c(=O)n(CCCN4CCOCC4)c3nc12 | -0.675
O=C(O)c1ccc(COc2c(F)c(F)cc(F)c2F)o1 | 0.494
Cc1noc(C)c1CSc1nc2cc(S(=O)(=O)N3CCOCC3)ccc2o1 | -0.0272
Cc1ccnc(NC(=O)c2ccc(NC(=O)c3ccco3)cc2)c1 | 1.71
CCOC(=O)Cn1c(=O)oc2cc(S(=O)(=O)N(C)Cc3ccco3)ccc21 | -0.339
CC1(C)CC(CCC(=O)Nc2ccccc2Cl)C(=O)O1 (stereo unspecified) | 0.285
CCOC(=O)CSC1=C(C#N)C(c2ccco2)C(C(=O)OCc2ccccc2)=C(C)N1 (stereo unspecified) | -0.00433
CCOC(=O)Nc1ccccc1N1C(=O)c2ccccc2C1=O | -0.565
O=S1(=O)CC(NCc2ccccc2)C(Nc2ccc(Cl)cc2)C1 (stereo unspecified) | -0.0591
CCCN(CCC)CCNC(=O)c1cc2c(C)nc3ccccc3c2o1 | -0.845
CCn1c(Cc2ccccc2)nnc1SCC(=O)Nc1ccccc1 | -0.0339
COc1ccccc1N1CCN(C(=O)c2cc(-c3ccc(Br)cc3)on2)CC1 | -0.734
COc1ccc(-c2nn(-c3ccccc3)cc2C(=O)Nc2nc(CC(C)=O)ns2)cc1 | 0.649
CCC(C(=O)NC1CCCC1)N(C(=O)c1snc(C(N)=O)c1N)c1ccc2c(c1)OCCO2 (stereo unspecified) | -0.647
CCOC(=O)NCc1ccc2c(c1)OCO2 | 0.801
O=C(Nc1cccc(C(=O)N2CCCC2)c1)c1ccccc1 | 0.113
CC(C)c1nc2oc3c(N4CCN(C)CC4)ncnc3c2c2c1CCC2 | 0.376
C=CCn1c2ccccc2c2nnc(SC(CC)C(=O)Nc3nc(C)c(C(=O)OCC)s3)nc21 (stereo unspecified) | 1.41
